Laboratory results taken from the supplement of paper PMC6555819.

Experiments:
Assay in all cases: PBM binding z-score (relative to random genomic background probes); higher = stronger binding; sequences stand for … in GC…GCGATTGACAGCGTAGAATGAAGG
[1] = test system: PPARg:RXRa DBDmut IVT, anti-RXR (DBD mutation: RXRa K156A/R161A, NR concentration 270 nM, RXRa partner concentration 90 nM)
Outline: (§1)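 Scanned fluorescence from custom Agilent 4×180K protein-binding microarrays was regression-normalized. Binding z-scores use random background probes as reference. Ligand-free nuclear receptor dimers were incubated on the arrays for 1 h and detected with antibodies against each partner (one per run).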

[2] = test system: PPARg:RXRa IVT, anti-PPARg (NR concentration 270 nM, RXRa partner concentration 90 nM)
Outline: as §1

[3] = test system: PPARg DBDmut:RXRa IVT, anti-PPARg (DBD mutation: PPARg1 K132A/R137A, NR concentration 270 nM, RXRa partner concentration 90 nM)
Outline: as §1

[4] = test system: PPARg DBDmut IVT, anti-PPARg (DBD mutation: PPARg1 K132A/R137A, NR concentration 270 nM)
Outline: as §1

[5] = test system: PPARg homodimer (NR concentration 180 nM)
Outline: as §1

[6] = test system: PXR:RXRa (NR concentration 270 nM, RXRa partner concentration 90 nM)
Outline: as §1

[7] = test system: PXR homodimer (NR concentration 270 nM)
Outline: as §1

[8] = test system: RARa:RXR (NR concentration 270 nM, RXRa partner concentration 90 nM)
Outline: as §1

[9] = test system: RARa homodimer (NR concentration 270 nM)
Outline: as §1

[10] = test system: RARb:RXRa (NR concentration 270 nM, RXRa partner concentration 90 nM)
Outline: as §1

[11] = test system: RARb homodimer (NR concentration 270 nM)
Outline: as §1

[12] = test system: RARg:RXRa (NR concentration 270 nM, RXRa partner concentration 90 nM)
Outline: as §1

[13] = test system: RARg homodimer (NR concentration 270 nM)
Outline: as §1

[14] = test system: RXRa DBDmut IVT, anti-RXR (DBD mutation: RXRa K156A/R161A, NR concentration 90 nM)
Outline: as §1

[15] = test system: RXRa homodimer (NR concentration 180 nM)
Outline: as §1

[16] = test system: THRa:RXRa (NR concentration 90 nM, RXRa partner concentration 90 nM)
Outline: as §1

[17] = test system: THRa homodimer (NR concentration 90 nM)
Outline: as §1

[18] = test system: VDR:RXRa (NR concentration 270 nM, RXRa partner concentration 90 nM)
Outline: as §1

[19] = test system: VDR homodimer (NR concentration 270 nM)
Outline: as §1

Sequence	PBM binding z-score [1]	PBM binding z-score [2]	PBM binding z-score [3]	PBM binding z-score [4]	PBM binding z-score [5]	PBM binding z-score [6]	PBM binding z-score [7]	PBM binding z-score [8]	PBM binding z-score [9]	PBM binding z-score [10]	PBM binding z-score [11]	PBM binding z-score [12]	PBM binding z-score [13]	PBM binding z-score [14]	PBM binding z-score [15]	PBM binding z-score [16]	PBM binding z-score [17]	PBM binding z-score [18]	PBM binding z-score [19]
CAAACTAGGTCACCGGAAGGCCAAAGTCCGCATG	8.65	8.96	1.86	0.375	2.09	2.85	-0.0574	3.4	0.162	4.54	3.78	5.9	5.62	1.55	3.59	3.53	1.43	3.23	0.943
GCAGACAGGTGAAACACAGGTAACTCAGGGTGGC	0.926	0.641	-0.0327	-0.651	-0.0531	-0.0674	-0.462	0.56	-0.402	0.685	0.58	1.37	0.385	-0.322	0.982	1.28	-0.504	-0.244	-0.7
CTCTAAAGGTCGTGCTCAGGTGAGTATACCAAAC	1.12	2.17	0.717	0.316	1.58	3.09	-0.0495	4.14	-0.0895	3.93	2.96	5.08	3.88	2.33	4.64	4.37	1.31	3.27	1.37
TCGAGTCGGTTAGTCGGGGCATTCAGCCAACATA	0.436	-0.0905	-0.814	-1.24	-0.388	-0.0849	-0.566	-0.027	-1.36	-0.00486	-0.0359	-0.443	-0.657	0.05	-0.48	0.291	-0.232	0.217	0.101
CTACTAAGGTGAACAAGGTCGTTGATTACTATTC	3.87	3.07	0.656	0.383	1.12	3.22	2.35	3.18	0.606	2.4	2.33	2.35	1.64	1.81	2.34	3.61	2.82	6.38	2.67
AGTCAAAGTTCAGGACGAGGTTACGTAAAGCACG	-0.0298	2.22	0.501	0.266	2.73	4.73	2.59	4.38	1.13	4.46	3.96	5.81	5.25	3.2	4.19	3.92	1.81	4.6	3.15
ACAGACAGGTGAATGAAGGTAACTCAGCTGGACG	0.834	1.06	0.562	-0.518	-0.217	-0.156	-0.221	0.42	-0.316	0.743	0.0507	0.439	0.784	-0.296	0.534	2.08	-0.448	-0.131	-0.781
